The record followed here is PubChem BioAssay (NCI).

The panel holds about 83,000 compounds, 20% with a hit somewhere; the sample as a whole holds those more often.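 Cell lines were cultured in 96-well plates, exposed to a single compound concentration, and assessed for percent growth 48 hours later.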 Values without a mark were called inactive. The source made the active and inactive calls. How the source made its calls: active means growth percent below 10; inactive means the rest.

Some test systems named below: SR leukemia; RPMI-8226 leukemia; OVCAR-8 ovarian; OVCAR-5 ovarian; OVCAR-4 ovarian; SK-OV-3 ovarian; IGROV1 ovarian; OVCAR-3 ovarian; HS 578T breast; NCI/ADR-RES ovarian; T-47D breast; BT-549 breast; MDA-MB-435 melanoma; SW-620 colon; MCF7 breast; HCT-116 colon; HCC-2998 colon; KM12 colon.
Holding throughout (assay): NCI-60 one-dose screen, 48 h (100 = growth as untreated, 0 = no growth, -100 = all killed)
Details in all cases: 10 µM unless noted

Take `CC1=C(C)C(=O)C(N2CCSCC2)=CC1=O`: the growth in the test with SR leukemia was 111%; in the test on RPMI-8226 leukemia, 72.9%; with OVCAR-8 ovarian it was 92.7%; in the test with OVCAR-5 ovarian it was 97.2%; in the test with OVCAR-4 ovarian, 94.4%; in the test with SK-OV-3 ovarian, 105%. Further, the growth was 92.9% with IGROV1 ovarian; 101% in the test on OVCAR-3 ovarian; 103% in the test with HS 578T breast; 93.7% with NCI/ADR-RES ovarian; 105% with T-47D breast; 91% in the test on BT-549 breast. Further, the growth in the test on MDA-MB-435 melanoma is 112%; in the test on SW-620 colon it was 97.3%; with MCF7 breast it was 99.6%; in the test with HCT-116 colon, 93%; in the test with HCC-2998 colon, 109%; in the test with KM12 colon, 105%.

Turning to `O=C(c1ccc(Cl)cc1)C1[C@H](c2ccccc2Cl)[C@@H](c2ccccc2)NC12C(=O)Nc1ccc(Br)cc12` (stereo partly specified), the growth was -54.4% (active) in the test with SR leukemia; 2.44% (active) in the test on RPMI-8226 leukemia; -76.9% (active) in the test on OVCAR-8 ovarian; -91.5% (active) in the test with OVCAR-5 ovarian; -33.3% (active) with OVCAR-4 ovarian; -7.68% (active) with SK-OV-3 ovarian. Also, the growth in the test on IGROV1 ovarian is -59.8% (active); in the test with OVCAR-3 ovarian, -48.3% (active); in the test on HS 578T breast, -36% (active); in the test on NCI/ADR-RES ovarian it was -87% (active); in the test on T-47D breast, -83.4% (active); in the test with BT-549 breast, -95.1% (active). In addition, the growth in the test with MDA-MB-435 melanoma is -93.4% (active); with SW-620 colon, -84.1% (active); with MCF7 breast it was -48.7% (active); in the test with HCT-116 colon, -98.9% (active); in the test on HCC-2998 colon it was -94.2% (active); in the test with KM12 colon, -51.8% (active).

In the case of `COc1ccc(-c2nc3ccc(-c4nnc(SCc5ccccc5)o4)cc3[nH]2)cc1`, the growth was 6.93% (active) in the test with SR leukemia; 7.16% (active) with RPMI-8226 leukemia; -36.8% (active) in the test on OVCAR-8 ovarian; 46.8% in the test with OVCAR-5 ovarian; -57.7% (active) in the test with OVCAR-4 ovarian; 5.77% (active) in the test on SK-OV-3 ovarian. For the same compound, the growth in the test with IGROV1 ovarian was -17.1% (active); in the test on OVCAR-3 ovarian, -33.1% (active); with HS 578T breast, -17.5% (active); in the test on NCI/ADR-RES ovarian it was -65.6% (active); in the test with T-47D breast, -41.9% (active); in the test with BT-549 breast, -54% (active). The growth in the test on MDA-MB-435 melanoma was -29.5% (active); in the test on SW-620 colon it was 7.51% (active); with MCF7 breast, -20.2% (active); in the test on HCT-116 colon, -60.5% (active); with HCC-2998 colon, 25.4%; with KM12 colon, 16.5%.

As to `COc1cc(CNC(=O)C[C@H](C)CCC=C(C)C)ccc1OCc1cn(-c2ccccc2Cl)nn1`, the growth is 48.5% with SR leukemia; 47.6% in the test on RPMI-8226 leukemia; 49.8% in the test with OVCAR-8 ovarian; 93.1% in the test on OVCAR-5 ovarian; 33.3% in the test on OVCAR-4 ovarian; 83% in the test on SK-OV-3 ovarian. The growth in the test with IGROV1 ovarian was 87.1%; with OVCAR-3 ovarian, 83.6%; with HS 578T breast it was 81%; with NCI/ADR-RES ovarian, 24%; with T-47D breast, 9.14% (active); in the test on BT-549 breast it was 28.2%. Moreover, the growth with MDA-MB-435 melanoma is 66.5%; in the test on SW-620 colon, 80.2%; in the test with MCF7 breast, 40.6%; with HCT-116 colon, 49.7%; in the test with HCC-2998 colon, 91.9%; in the test with KM12 colon it was 63%.

With `Cc1cccc(C)c1Nc1nnc(-c2c[nH]c3ccccc23)o1`, the growth in the test with SR leukemia was 91.5%; in the test with RPMI-8226 leukemia, 86%; in the test on OVCAR-8 ovarian, 101%; with OVCAR-5 ovarian, 103%; in the test on OVCAR-4 ovarian it was 102%; in the test with SK-OV-3 ovarian it was 76.9%. Also, the growth with IGROV1 ovarian is 89%; with OVCAR-3 ovarian, 121%; in the test on HS 578T breast, 95.9%; in the test on NCI/ADR-RES ovarian it was 94.9%; in the test on T-47D breast, 87.1%; in the test on BT-549 breast, 105%. The growth in the test with MDA-MB-435 melanoma was 103%; in the test with SW-620 colon, 99.5%; with MCF7 breast, 83.4%; in the test on HCT-116 colon it was 100%; with HCC-2998 colon it was 119%; in the test on KM12 colon it was 102%.

Turning to `c1n[nH]cc1-c1nc2ccc3[nH]ncc3c2c2c1CC1(CC2)COC1`, the growth in the test with SR leukemia was 5.21% (active); with RPMI-8226 leukemia, 71.4%; with OVCAR-8 ovarian it was 52%; in the test on OVCAR-5 ovarian, 107%; in the test on OVCAR-4 ovarian it was 89.7%; in the test on SK-OV-3 ovarian, 21.7%. Further, the growth was 55.4% with IGROV1 ovarian; 43.8% in the test with OVCAR-3 ovarian; 0.359% (active) in the test on HS 578T breast; 108% with NCI/ADR-RES ovarian; 26.8% in the test on T-47D breast; -7.9% (active) in the test with BT-549 breast. Also, the growth with MDA-MB-435 melanoma was 30.7%; in the test on SW-620 colon, 8.89% (active); in the test on MCF7 breast it was 62.4%; in the test with HCT-116 colon, 15.4%; in the test on HCC-2998 colon it was 60.4%; in the test on KM12 colon, 56.7%.

In the case of `O=C(NN1C(=O)/C(=C/C=C/c2ccc([N+](=O)[O-])o2)SC1=S)c1ccncc1`, the growth was -24.7% (active) in the test with SR leukemia; -28.4% (active) in the test on RPMI-8226 leukemia; -37.2% (active) in the test with OVCAR-8 ovarian; -98.9% (active) in the test on OVCAR-5 ovarian; -97.6% (active) in the test with OVCAR-4 ovarian; -99% (active) with SK-OV-3 ovarian. For the same compound, the growth was -94.9% (active) with IGROV1 ovarian; -100% (active) in the test on OVCAR-3 ovarian; -11% (active) in the test with HS 578T breast; -4.3% (active) with NCI/ADR-RES ovarian; -59.4% (active) in the test on T-47D breast; -91.7% (active) in the test on BT-549 breast. For the same compound, the growth is -83.7% (active) with MDA-MB-435 melanoma; -69.6% (active) in the test on SW-620 colon; -53.4% (active) in the test on MCF7 breast; -41.5% (active) with HCT-116 colon; -96.2% (active) in the test with HCC-2998 colon; -94.3% (active) in the test on KM12 colon.
